# Most compounds without a hit are left out; they make up all but 6.5% or so of the library.
# VACV Venus inh – vaccinia inhibition (Venus reporter). Vaccinia virus Venus reporter expression, fluorescence. Potency, µM (highest dose often 36.5 µM), inactives show at the top dose activity change, negative = inhibition, actives largely listed as inhibitors. 0.46% of 330,000 active; calls by dose curve; tested in A549 cells; further: potency means the concentration at half of the fitted maximal effect; nearly all actives have a fitted effect of over 30% in size
# FMDV antiviral – antivirals against foot and mouth disease virus; FMDV antiviral cell-based qHTS; Potency, µM (doses to about 57.9 µM), for inactives: at the top dose activity change, negative = inhibition, most hits filed as inhibitors; 1.2% of 410,000 active; AID 1159524; calls by dose curve; tested in HEK293T cells; further: read-out not given here; potency means the concentration at half of the fitted maximal effect; nearly all actives have a fitted effect of over 45% in size
# Lassa entry inh – Lassa virus entry inhibition; Lassa virus pseudotype entry inhibition, cell reporter; Potency, µM (series often up to 37.9 µM), inactives show top-dose activity change, negative = inhibition, usual class: inhibitors; 1.2% of 300,000 active; AID 540256; calls by dose curve; tested in HEK293 cells; further: potency means the concentration at half of the fitted maximal effect; nearly all actives have a fitted effect of over 50% in size
# Marburg entry inh – inhibitors of Marburg virus binding or cell entry. Marburg virus pseudotyped entry inhibition, cell reporter. Potency, µM (top dose mostly 37.8 µM), without a hit: top-dose activity change, negative = inhibition, hits mostly inhibitors. 1.8% of 300,000 active; calls by dose curve; tested in HEK293 cells; further: potency means the concentration at half of the fitted maximal effect
# HCMV inh – human cytomegalovirus inhibition; HFF cells, HCMV-luciferase reporter, 72 h; stronger effect = lower value; activity change, negative = inhibition, % at 57.5 µM; 4.5% of 410,000 active; in the data active means activity change below about -60%; inconclusive means no clear call, values can overlap the other calls; inactive means above about -39%
#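 Two-dose cell screen: HFF monolayers treated with compounds and infected with luciferase-expressing HCMV at 1 PFU/cell, 72 h at 37C, then lysed for luciferase measurement.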
# VACV mCherry inh – inhibitors of vaccinia virus infection (mCherry reporter signal); Vaccinia virus mCherry reporter infection, fluorescence; Potency, µM (series often up to 36.5 µM), inactives show top-dose activity change, negative = inhibition, actives largely listed as inhibitors; 0.63% of 310,000 active; calls by dose curve; tested in A549 cells; further: potency means the concentration at half of the fitted maximal effect; nearly all actives have a fitted effect of over 35% in size
# Starred values were filed as active, the others as inactive; i = inactive; ? = inconclusive; . = no result given; + = active, no number; ! = not confirmed by another sample; [ ] = another dose, or the depositor's remark. On the % scale 0 is the no-effect control and ±100 the full control effect.
SMILES,VACV Venus inh,FMDV antiviral,Lassa entry inh,Marburg entry inh,HCMV inh,VACV mCherry inh
COc1ccc(CNS(=O)(=O)c2cc3c(cc2Cl)N(C(C)=O)CCO3)cc1,-5.6%[7.34 µM],56.7%,-29.0%[46.1 µM],.,41.8,-0.9%[7.34 µM]
O=C(CC(NC(=O)c1ccccc1)c1ccccc1)OCc1nc(-c2cccc(Cl)c2)no1 (stereo unspecified),-6.4%,.,.,.,.,-17.5%
CCCCCC(=O)N1C[C@@H](n2cc(-c3ccc(F)cc3)nn2)[C@H](O)C[C@@H]1c1ccc(OC)cc1,-28.7%,-23.1%,.,.,5.5,-9.9%
CC(C)C(=O)Nc1ccc(NC(=O)c2cccnc2)cn1,-12.6%,9.9%,9.4%,-2.2%,2.0,.
COc1ccc(-c2nc(CSCC(=O)NCCc3ccc(OC)c(OC)c3)c(C)o2)cc1,-18.1%,?,-18.3%[46.1 µM],?,-28.0,i
CCC1CN(CC(=O)NCc2n[nH]c3c2CCCCC3)Cc2cc(OC)ccc2O1 (stereo unspecified),-8.8%,-9.1%,.,.,.,-9.3%
O=C1C(C2=C(O)c3ccccc3C2=O)=Nc2ccccc21,.,23.8%,?,?,-78.0*,.
Cc1c(NC(=O)c2cccc(-c3cc4ccccc4oc3=O)c2)cccc1-c1nc2ncccc2o1,-20.3%,-22.6%,?,?,-67.6*,-9.0%
CC[C@]12c3[nH]c4ccc(Cl)cc4c3CCN1C(=O)[C@@H](CC(=O)NCc1cccc(C(F)(F)F)c1)C[C@@H]2C(=O)N1CCN(C(=O)c2ccco2)CC1,-17.4%,?,.,3.0%,-99.9*,-16.0%
COCCn1c(C)cc(C(=O)Cn2nc(C(=O)O)c3ccccc3c2=O)c1C,.,-14.7%,1.6%,?,-33.4,.
CCn1c(-c2ccccc2F)nc2cc(C(=O)N3CCCC(CO)C3)cc(NC(C)=O)c21 (stereo unspecified),3.6%,5.1%,.,.,.,-7.4%
CCOC(=O)N1CCN(C(=O)c2cc(COc3ccc4ncccc4c3)on2)CC1,-21.6%,?,-12.7%[46.1 µM],?,-74.0*,-21.5%
CCOCCc1nn2c(=O)cc(CSCC(=O)Nc3cc(C)cc(C)c3)nc2s1,4.5%,0.9%,?,-10.8%[46.1 µM],-61.6*,-3.9%
Cn1c2ccccc2c2ccc3c(c21)C(=O)C=CC3=O,12.9%,20µM*,9.8%,3.4%,25.8,-10.7%
Cc1ccc([C@@H]2C[C@H]3[C@@H](CN2S(=O)(=O)c2ccc(C)cc2)C(=O)C[C@@H](c2ccc(C)cc2)N3S(=O)(=O)c2ccc(Cl)cc2)cc1,-5.4%,-17.0%,.,.,-9.9,-1.6%
O=C(O)c1cccc2nc3ccccc3nc12,-10.6%,-7.6%,.,.,-62.5*,?
Cc1ccc(C2(c3ccc(C)cc3)CC2C(=O)Nc2ccc([N+](=O)[O-])cc2O)cc1 (stereo unspecified),?,-19.4%,12.6µM*,?,-102.1*,-23.7%
NC(=O)c1ccc(N2CCCCCC2)c([N+](=O)[O-])c1,-12.0%,-8.5%,?,11.5%[46.1 µM],-60.4*,i
N#C/C(=C\C=C\c1ccccc1[N+](=O)[O-])C(=O)NC1CCCCC1,?,25.1µM*,?,?,.,?
CC1(C)CC(N2CCN(Cc3ccccc3)CC2)=CC(=[N+]2CCCCC2)C1,-19.9%,?,?,6.51µM*,+,i
C=C1C(=O)O[C@@H]2[C@H]1[C@@H](OC(=O)/C(C)=C/C)C/C(C)=C\C(=O)/C=C(\C)[C@@H]2O,11.2µM*,28.2µM*,.,.,-98.5*,?
COc1ccc(CCNCC(O)Cn2c3ccccc3c3ccccc32)cc1OC (stereo unspecified),.,-21.9%,.,.,-63.6*,.
CNc1cc(C)nc(-n2nc(C)cc2C)n1,-5.0%,19.2%,1.6%,0.2%,?,.
CC1C(=O)N(Cc2cn(CCC3OCCCO3)nn2)CCS(=O)(=O)N1Cc1ccc(-c2ccc(Cl)c(Cl)c2)cc1 (stereo unspecified),?,?,.,.,-92.3*,-29.3%
COc1ccc(CNc2cc(-c3cccc(NS(C)(=O)=O)c3)ncn2)c(OC)c1,.,-13.2%,.,.,.,.
COC(=O)C(Nc1cc(OC)ccc1OC)(c1ccccc1)C(Nc1cc(OC)ccc1OC)c1ccc(C(F)(F)F)cc1 (stereo unspecified),.,.,.,.,-32.1,.
Cc1ccc(S(=O)(=O)N2CCN(C(C(=O)Nc3ccc(F)cc3)c3ccccc3)CC2)cc1 (stereo unspecified),-15.1%,0.0%,6.31µM*,?,-33.6,-10.7%
CCCCNC(=S)Nc1ccc([N+](=O)[O-])cc1,?,16.7%,?,?,-75.4*,?

# Bioassay records deposited in PubChem BioAssay by National Center for Advancing Translational Sciences (NCATS).
